Data on 40 compounds can be found in PubChem BioAssay (EPA / NIEHS).

Usually AC50 stands for the midpoint of the concentration-response curve, whichever way the signal moves.

Calls of active or inactive are those of the source. Rule for the calls: active = hit-call score of the fitted dose curve at least 0.9, where 1 is the maximum; inactive = score below 0.9.

The nature of the assay: BSK_3C_TissueFactor: BioMAP Diversity Plus: 3C Assay for Tissue Factor Biomarker Activity (AID 2282997). Conditions: BioMAP 3C HUVEC, tissue factor biomarker readout; actives raise or lower the signal. The method, then:
BSK_3C is a cell-based, multiplexed-readout assay that uses umbilical vein endothelium, a human vascular primary cell, with measurements taken at 24 hours after chemical dosing in a 96-well plate.BSK_3C_TissueFactor is an assay component measured in the BSK_3C assay. It measures Tissue Factor antibody related to regulation of gene expression using ELISA technology.Data from the assay component BSK_3C_TissueFactor was analyzed into 1 assay endpoint. This assay endpoint, BSK_3C_TissueFactor, was analyzed with bidirectional fitting relative to DMSO as the negative control and baseline of activity. Using a type of binding reporter, gain or loss-of-signal activity can be used to understand changes in the signaling as they relate to the gene F3. Furthermore, this assay endpoint can be referred to as a primary readout, because this assay has produced multiple assay endpoints where this one serves a signaling function. To generalize the intended target to other relatable targets, this assay endpoint is annotated to the cytokine intended target family, where the subfamily is coagulation factor.
The levels of cell surface (or secreted, indicated by the prefix "s") biomarker endpoints were measured by ELISA. Overt cytotoxicity to cells in confluent adherent cultures (all systems other than the BT system) was assessed by measuring total protein levels using sulforhodamine B (SRB) staining in parallel cultures at the time of biomarker measurements, indicated as SRB endpoints. For proliferation assays for adherent cell types, individual cell types are cultured at sub-confluence and relative cell numbers quantified by SRB staining at time points optimized for each system (48 h: 3C and CASM3C systems; 72 h: BT and HDF3CGF systems; 96 h: SAg system). SRB was performed by staining cells with 0.1% SRB after fixation with 10% TCA and reading wells at 560 nm.Viability and proliferation of PBMC (T cells) was quantified by Alamar Blue reduction for the SAg and BT systems. For PBMC viability (referred to as PBMC Cytotoxicity within the assay endpoint names), cells were plated (75,000/well in a 96-well plate) and then chemical samples added for 1 h before addition of activators, SEB and TSST-1 (20 ng/mL final concentration each). Cells were incubated for 90 h. Then, Alamar Blue (20 uL/well) (Invitrogen, Cat DAL1100) was added for 6 h, and the plates were read with a fluorescence microplate reader at 546/580 nm (excitation/emission). For PBMC proliferation, cells were plated and activated as above but incubated for only 16 h prior to addition of Alamar Blue. Plates were read after 6 h.
For the compound `Oc1ccccc1Cl`, the outcome was inactive.
Same read-out and setting: the value for `CN(C)C(=O)Nc1ccc(Cl)cc1` was “inactive”.
As for `COP(=S)(OC)SCN1C(=O)c2ccccc2C1=O`, the AC50 is 7.76 µM (active).
On the same count and under the same terms, the value for `CO[C@@H]1[C@H](OC(=O)NC(=O)CCl)CC[C@]2(CO2)[C@H]1[C@@]1(C)O[C@@H]1CC=C(C)C` was 3.62 µM (active).
As to `Cc1ccc(N)c(N)c1`, the outcome was inactive.
In the case of `CCOC(=O)[C@]1(c2ccccc2)Oc2ccccc2[C@@H]1N`, the AC50 is 20 µM (active).
As to `c1ccc(N=Nc2ccccc2)cc1`, the outcome was inactive.
The same measure, in the same setting: for `CCCCC(CC)COC(=O)c1ccc(C(=O)OCC(CC)CCCC)c(C(=O)OCC(CC)CCCC)c1` (stereo not given) the value was “inactive”.
The same measure, in the same setting: for `COC(=O)c1ccccc1N` the value was “inactive”; for `O=P(OCCCl)(OCCCl)OCCCl`, “inactive”; for `N#CC(Br)(Br)C(N)=O`, “inactive”.
Still for that read-out and setting: for `CC(C)(C)OOC(C)(C)CCC(C)(C)OOC(C)(C)C` the value was “inactive”.
Turning to `Cc1cc(N=Nc2ccccc2C)ccc1N`, the outcome was inactive.
Regarding `ClC1=C(Cl)[C@]2(Cl)[C@H]3[C@H]([C@@H]4C=C[C@H]3C4)[C@@]1(Cl)C2(Cl)Cl`, the AC50 was 28.5 µM (active).
In the case of `CCCCOC(=O)c1ccccc1C(=O)OCc1ccccc1`, the result was inactive.
As for `CC(C)(OOC(C)(C)c1ccccc1)c1ccccc1`, the AC50 is 29 µM (active).
Regarding `CCOc1cccc(C2(N3CCN(c4ccccc4)CC3)CCC(C)CC2)c1` (stereo not given), the result was inactive.
Same read-out and setting: for `Clc1ccc(Cl)c(Cl)c1` the value was “inactive”; for `[As]#[In]`, “inactive”.
Same read-out and setting: the value for `O=C(Nc1ccccc1)c1ccccc1I` was “inactive”.
For `CC(C)(O)c1cnn2c(-c3ccc(F)c(-c4c(F)cccc4C#N)c3)cnc2n1`, the AC50 is 28.2 µM (active).
As to `Cc1ccc(N)cc1`, the outcome was inactive.
With `CCCCCCCCOC(=O)c1ccc(C(=O)OCCCCCCCC)c(C(=O)OCCCCCCCC)c1`, the result was inactive.
Take `CCCCCCCCn1sccc1=O`: the AC50 was 11.7 µM (active).
Still for that read-out and setting: the value for `COc1cc(C=O)cc2c1[C@H](COC(N)=O)[C@]1(OC(C)=O)ON2C[C@H]2[C@@H]1N2C(C)=O` was 6.64 µM (active).
As for `Brc1ccc(Oc2ccccc2)cc1`, the outcome was inactive.
The same measure, in the same setting: for `C=CCc1ccc2c(c1)OCO2` the value was “inactive”; for `CCC12COCN1COC2`, “inactive”; for `O=C1CCCO1`, “inactive”.
Turning to `Cc1ccc([N+](=O)[O-])cc1`, the result was inactive.
Still for that read-out and setting: the value for `C[N+](C)(C)CC1CO1` (stereo not given) was “inactive”; that for `c1ccc(C2CO2)cc1` (stereo not given) was “inactive”; that for `CN(C)c1ccccc1` was “inactive”.
Same read-out and setting: for `c1ccc(NNc2ccccc2)cc1` the value was “inactive”; for `CCCSC(=O)N(CCC)CCC`, “inactive”; for `O=[N+]([O-])c1ccc(Oc2ccc(Cl)cc2Cl)cc1`, “inactive”.
As to `c1ccc2c(c1)-c1cccc3cccc-2c13`, the half-maximal activity concentration (AC50) is 0.669 µM (active).
For `CC(C)COC(=O)c1ccccc1C(=O)OCC(C)C`, the AC50 is 12.4 µM (active).
As for `CCCCCOC(=O)c1ccccc1C(=O)OCCCCC`, the result was inactive.
Still for that read-out and setting: the value for `N#CC(Br)Br` was “inactive”.
